mHTT CaM bind = mHTT-calmodulin interaction abrogation. AlphaScreen His-mHTT/GST-CaM binding, luminescence. P42858. inhibition, % at 15 µM. actives 3.6% (n = 190,000);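 note: 0% = both proteins with DMSO and 100% = one protein alone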
Pf apPOL inh = Pf-apPOL DNA polymerase inhibition; Recombinant Pf-apPOL, molecular beacon fluorescence, 1.5 h; inhibition, % at 10 µM; actives 0.25% (n = 210,000)
* hit, by the source's call. The sample as a whole holds a higher share of hits than the screen did. Cut-off read from the data, not from the text of the source: active = inhibition above about 50%; inactive = the rest.

How did CCOc1ccc2c(=O)c(-c3ccc(OC)cc3)coc2c1 do in these assays?
mHTT CaM bind: -3; Pf apPOL inh: -9

How did CC(C)C1C(=O)N(Cc2cn(CCC3OCCO3)nn2)CCS(=O)(=O)N1Cc1ccc(-c2ccccc2Cl)cc1 (stereo not given) do in these assays?
mHTT CaM bind: 66*; Pf apPOL inh: -1

Results for O=[N+]([O-])c1ccc(N2CCCCC2)nc1 ?
mHTT CaM bind: 7; Pf apPOL inh: 3

What do the screens show for `Cc1ccc(C(=O)N2CCC(n3c(-c4ccoc4)nc4cccnc43)C2)cc1C` (stereo not given)?
mHTT CaM bind: 33; Pf apPOL inh: -1

Results for COCCn1cc2c3c(cccc31)CN(C(=O)c1ccccc1Cl)CC2 ?
mHTT CaM bind: 27; Pf apPOL inh: 1

How did CCOc1cccc2cc(C(N)=O)c(=Nc3ccc(OC)cc3)oc12 do in these assays?
mHTT CaM bind: 6; Pf apPOL inh: 3

Results for Cc1ccccc1CNC(=O)C1CCN(c2nccn3nc(-c4ccccc4)cc23)CC1 ?
mHTT CaM bind: 14; Pf apPOL inh: -3

How did O=c1ccc(-c2ccc(F)cc2)nn1CCc1nc(-c2ccccc2Cl)no1 do in these assays?
mHTT CaM bind: -6; Pf apPOL inh: -5

Results for O=C(CCCOc1ccc(Cl)cc1)Nc1ccc([N+](=O)[O-])cc1Br ?
mHTT CaM bind: 1; Pf apPOL inh: -5

How did COc1cc2c(cc1OC)C(C)N(c1ccc(N3C(=O)CC(C)C3=O)cc1[N+](=O)[O-])CC2 (stereo not given) do in these assays?
mHTT CaM bind: 60*; Pf apPOL inh: -15

What do the screens show for `O=C1C(=Cc2ccco2)Oc2cc(OCc3ccccc3)ccc21`?
mHTT CaM bind: 19; Pf apPOL inh: 2

What do the screens show for `O=C(c1ccc(Cl)cc1)N1CCCC2(CC(c3cccc(Cl)c3)=CO2)C1` (stereo not given)?
mHTT CaM bind: -9; Pf apPOL inh: -2

What do the screens show for `CC1=C/C(=C\c2ccc(-c3ccccc3[N+](=O)[O-])o2)C(=O)O1`?
mHTT CaM bind: 51*; Pf apPOL inh: 0

How did COc1ncnc2c1C(c1cccc([N+](=O)[O-])c1)c1c(OC)ncnc1O2 do in these assays?
mHTT CaM bind: 7; Pf apPOL inh: -6

How did Cc1ccc(Br)cc1N1CCC(C(=O)Nc2cccc(F)c2)C1=O (stereo not given) do in these assays?
mHTT CaM bind: 31; Pf apPOL inh: -7

Results for O=C(Nc1cc(Br)cc2cccnc12)c1ccccc1Br ?
mHTT CaM bind: -4; Pf apPOL inh: -5

Results for O=C1OC(c2cccc([N+](=O)[O-])c2)=N/C1=C\c1cc(Br)cs1 ?
mHTT CaM bind: 92*; Pf apPOL inh: 0

What do the screens show for `CC1CCC(C(C)C)C(OCC(O)CN2CCN(Cc3ccccc3)CC2)C1` (stereo not given)?
mHTT CaM bind: 21; Pf apPOL inh: 0

What do the screens show for `Cc1ccc(NC(=O)NCCC2CCN(C(=O)Nc3cccc(Cl)c3)CC2)cc1`?
mHTT CaM bind: 0; Pf apPOL inh: -4

What do the screens show for `Cn1cnnc1C1CCCCN1C(=O)Cc1c[nH]c2ccccc12` (stereo not given)?
mHTT CaM bind: 4; Pf apPOL inh: 91*

Results for COc1ccc(C2CC(c3ccc(Cl)cc3Cl)Nc3nc(N)nn32)cc1 (stereo not given) ?
mHTT CaM bind: 42; Pf apPOL inh: -4

How did C=CCc1ccccc1OCC(O)CN1CCCCC1 (stereo not given) do in these assays?
mHTT CaM bind: -6; Pf apPOL inh: -6

Results for COc1ccc(C2=N/C(=C\c3c(F)cccc3Cl)C(=O)O2)cc1[N+](=O)[O-] ?
mHTT CaM bind: 0; Pf apPOL inh: 1

How did CN(C)c1ccc(/C=C2\C(=O)NN(c3ccc(Cl)c(Cl)c3)C2=O)cc1 do in these assays?
mHTT CaM bind: 13; Pf apPOL inh: -2

How did O=C(C[C@H]1C(=O)N(CCc2ccccc2)C[C@@H]1Cc1ccccc1)Nc1ccc(Br)cc1 do in these assays?
mHTT CaM bind: 30; Pf apPOL inh: -2

What do the screens show for `O=C(CNc1ccccc1Cl)c1ccccc1`?
mHTT CaM bind: 100*; Pf apPOL inh: 1

How did CC(=O)NCCc1csc(C2CCCN(C(=O)c3c(F)cccc3F)C2)n1 (stereo not given) do in these assays?
mHTT CaM bind: -4; Pf apPOL inh: -3

How did O=C1CCC(c2ccccc2)C(O)=C1C=Nc1cccnc1 (stereo not given) do in these assays?
Pf apPOL inh: 2

Results for CN(C)c1ccc(NC(=O)CCC2CCCCC2)cc1 ?
mHTT CaM bind: 63*; Pf apPOL inh: -2

What do the screens show for `COc1ccc(NC(=O)c2c(NC(=O)c3ccccc3Cl)sc3c2CCCC3)c(OC)c1`?
mHTT CaM bind: 4; Pf apPOL inh: -9

How did COc1ccc(OCCC(=O)N2CCC(Cc3ccccc3)CC2)cc1 do in these assays?
mHTT CaM bind: -7; Pf apPOL inh: -9

What do the screens show for `Cc1nc(NCCNC(=O)c2ncccn2)cc(N2CCOCC2)n1`?
mHTT CaM bind: -11; Pf apPOL inh: -3

What do the screens show for `COc1nccnc1N1CCC(NS(=O)(=O)c2ccccc2F)C1` (stereo not given)?
mHTT CaM bind: -2; Pf apPOL inh: -6

How did Cn1cccc1C1CC(c2ccccc2Cl)=NN1C(=O)CN1CCOCC1 (stereo not given) do in these assays?
mHTT CaM bind: 22; Pf apPOL inh: -1

What do the screens show for `CCOc1ccc(S(=O)(=O)Nc2ccc(I)cc2)cc1`?
mHTT CaM bind: -17; Pf apPOL inh: -16

How did Oc1c(CN2CCCCC2)cc(Cl)c2cccnc12 do in these assays?
mHTT CaM bind: 100*; Pf apPOL inh: -7

Results for Cc1ccc(C(=O)N2CCC(CCNS(=O)(=O)c3ccc(Cl)cc3)CC2)cc1 ?
mHTT CaM bind: 26; Pf apPOL inh: -3

Results for Cc1cccc(-n2nc3c(c2NC(=O)/C=C/c2ccccc2)CSC3)c1C ?
mHTT CaM bind: 94*; Pf apPOL inh: 4

How did COc1ccc(Cl)cc1C(=O)O/N=C1\C=C(C(C)C)C(=O)C=C1C do in these assays?
mHTT CaM bind: active; Pf apPOL inh: 8

Results for COc1ccc2nc(N=C(NC(C)=O)NC(C)=O)nc(C)c2c1 ?
mHTT CaM bind: 6; Pf apPOL inh: 2

What do the screens show for `N/C(=N\OC(=O)Oc1ccccc1)c1ccccn1`?
mHTT CaM bind: active; Pf apPOL inh: -3

How did COc1ccc2c(c1)C1C=CCC1C(C(=O)O)N2 (stereo not given) do in these assays?
mHTT CaM bind: 100*; Pf apPOL inh: 2

What do the screens show for `O=C1C(=O)N(Cc2ccc(Br)cc2)c2ccccc21`?
mHTT CaM bind: 70*; Pf apPOL inh: -2

Results for CCOC1=NN(c2ccc([N+](=O)[O-])cc2)C(=O)/C1=C/c1ccc(N(C)C)cc1 ?
mHTT CaM bind: 12; Pf apPOL inh: 10

Results for O=c1c2c3c(sc2nc2ccc(NCc4ccco4)nn12)CCCC3 ?
mHTT CaM bind: 79*; Pf apPOL inh: -3

Results for Cc1ccc(C)c(C(Nc2ccccn2)c2ccc3cccnc3c2O)c1 (stereo not given) ?
mHTT CaM bind: 97*; Pf apPOL inh: 4

Results for COc1ccc(-c2ncc3c(n2)CCN(C(=O)Nc2cccc(C)c2C)C3)cc1 ?
mHTT CaM bind: -10; Pf apPOL inh: -6

Results for CN1C(=O)Cc2ccccc2C1C(=O)N1CCCC1 (stereo not given) ?
mHTT CaM bind: -9; Pf apPOL inh: 0

Results for CC(=O)N(C1=C(Nc2ccccc2)C(=O)c2ccccc2C1=O)c1ccccc1 ?
mHTT CaM bind: 55*; Pf apPOL inh: -3

What do the screens show for `CCn1c(C2CCN(C(=O)C(C)C)C2)nc2cccnc21` (stereo not given)?
mHTT CaM bind: -2; Pf apPOL inh: -1
